Reference: the supplement of paper PMC4840960

What was measured:
[1] = tested on: E18 rat cortical neuron-glia co-culture; assay: fiber score / MBP score (myelination specific beyond OL differentiation) (ratio); higher = more myelination-specific MBP alignment; conditions: treatment time: 8 days (DIV5-DIV13)
In short: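 Papain-dissociated primary E18 rat cortical co-cultures, plated at 20,000 cells/well on poly-d-lysine/laminin 96-well plates, were exposed to library compounds at 1 or 5 µM in myelination medium between DIV5 and DIV13. Following fixation in 4 % paraformaldehyde, cultures were stained for MBP, Olig2 and DAPI, and four 10X fields per well were analysed in duplicate wells. Values are the ratio of fiber score (continuous MBP fiber length per Olig2+ nucleus) to MBP score (thresholded MBP area × intensity per Olig2+ nucleus).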

[2] = tested on: E18 rat cortical neuron-glia co-culture; assay: myelination (MBP fiber length per Olig2+ nucleus), % of 1 µM DAPT response (DMSO = 0) (% of DAPT); higher = more myelination, active = 50 or more; conditions: treatment time: 8 days (DIV5-DIV13)
In short: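 Myelination, expressed as continuous straight MBP fiber length per Olig2+ nucleus, was normalised to 0.1 % DMSO as 0 and a 1 µM positive control as 100. The cultures were primary E18 rat cortical co-cultures dissociated with papain and plated at 20,000 cells/well on poly-d-lysine/laminin-coated 96-well plates. They received library compounds at 1 or 5 µM in myelination medium between DIV5 and DIV13. Analysis covered four 10X fields per well in duplicate wells after 4 % paraformaldehyde fixation and immunostaining for MBP and Olig2 with DAPI.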

C/C(=C\C(=O)OCCCCCCCCC(=O)O)C[C@@H]1OC[C@H](C[C@@H]2O[C@H]2[C@@H](C)[C@H](C)O)[C@@H](O)[C@H]1O [Mupirocin]
fiber score / MBP score ([1]; 1 µM): 0.423 | fiber score / MBP score ([1]; 5 µM): 0.41 | myelination ([2]; 1 µM): -12.7 (inactive) | myelination ([2]; 5 µM): -11.7 (inactive)

CCN1CC(CCN2CCOCC2)C(c2ccccc2)(c2ccccc2)C1=O (stereo not given) [Doxapram]
fiber score / MBP score ([1]; 1 µM): 0.83 | fiber score / MBP score ([1]; 5 µM): 0.769 | myelination ([2]; 1 µM): -10.9 (inactive) | myelination ([2]; 5 µM): -11 (inactive)

CN(C)[C@@H]1C(O)=C(C(N)=O)C(=O)[C@@]2(O)C(O)=C3C(=O)c4c(O)cccc4C[C@H]3C[C@@H]12 [Sancycline]
fiber score / MBP score ([1]; 1 µM): 0.961 | fiber score / MBP score ([1]; 5 µM): 0.714 | myelination ([2]; 1 µM): -12.5 (inactive) | myelination ([2]; 5 µM): -15 (inactive)

CCS(=O)(=O)CCn1c([N+](=O)[O-])cnc1C [Tinidazole]
fiber score / MBP score ([1]; 1 µM): 0.727 | fiber score / MBP score ([1]; 5 µM): 0.706 | myelination ([2]; 1 µM): -10.7 (inactive) | myelination ([2]; 5 µM): -14.2 (inactive)

Cc1ncc([N+](=O)[O-])n1CCO [Metronidazole]
fiber score / MBP score ([1]; 1 µM): 0.862 | fiber score / MBP score ([1]; 5 µM): 0.794 | myelination ([2]; 1 µM): -7.63 (inactive) | myelination ([2]; 5 µM): -10.1 (inactive)

CCCNCC(O)COc1ccccc1C(=O)CCc1ccccc1 (stereo not given) [Propafenone]
fiber score / MBP score ([1]; 1 µM): 0.873 | fiber score / MBP score ([1]; 5 µM): 0.376 | myelination ([2]; 1 µM): -1.52 (inactive) | myelination ([2]; 5 µM): -22.4 (inactive)

C[C@H](CCC(=O)O)[C@H]1CC[C@H]2[C@@H]3C(=O)C[C@@H]4CC(=O)CC[C@]4(C)[C@H]3CC(=O)[C@]12C [Dehydrocholic Acid]
fiber score / MBP score ([1]; 1 µM): 0.477 | fiber score / MBP score ([1]; 5 µM): 0.662 | myelination ([2]; 1 µM): -18.3 (inactive) | myelination ([2]; 5 µM): -14.2 (inactive)

CCOc1cc(CC(=O)N[C@@H](CC(C)C)c2ccccc2N2CCCCC2)ccc1C(=O)O [Repaglinide]
fiber score / MBP score ([1]; 1 µM): 0.81 | fiber score / MBP score ([1]; 5 µM): 1.19 | myelination ([2]; 1 µM): -8.93 (inactive) | myelination ([2]; 5 µM): 2.54 (inactive)

C[C@H](CCC(=O)O)[C@H]1CC[C@H]2[C@@H]3[C@H](O)C[C@@H]4C[C@H](O)CC[C@]4(C)[C@H]3CC[C@]12C [Chenodeoxycholic Acid]
fiber score / MBP score ([1]; 1 µM): 0.861 | fiber score / MBP score ([1]; 5 µM): 0.787 | myelination ([2]; 1 µM): -8.08 (inactive) | myelination ([2]; 5 µM): -12 (inactive)

C[C@]12CCC(=O)C=C1CC[C@@H]1[C@@H]2C(=O)C[C@@]2(C)[C@H]1CC[C@]2(O)C(=O)CO [Cortisone]
fiber score / MBP score ([1]; 1 µM): 0.752 | fiber score / MBP score ([1]; 5 µM): 0.764 | myelination ([2]; 1 µM): -12.4 (inactive) | myelination ([2]; 5 µM): -10.5 (inactive)

COc1cc(C)c(/C=C/C(C)=C/C=C/C(C)=C/C(=O)O)c(C)c1C [Acitretin]
fiber score / MBP score ([1]; 1 µM): 1.04 | fiber score / MBP score ([1]; 5 µM): 1.45 | myelination ([2]; 1 µM): 0.3 (inactive) | myelination ([2]; 5 µM): 12 (inactive)

COCCCOc1ccnc(C[S+]([O-])c2nc3ccccc3[nH]2)c1C (stereo not given) [Rabeprazole]
fiber score / MBP score ([1]; 1 µM): 0.82 | fiber score / MBP score ([1]; 5 µM): 0.912 | myelination ([2]; 1 µM): -11.1 (inactive) | myelination ([2]; 5 µM): 10.6 (inactive)

CCC(=O)O[C@@H]1CC(=O)O[C@H](C)C/C=C/C=C/[C@H](O)[C@H](C)C[C@H](CC=O)[C@H](O[C@@H]2O[C@H](C)[C@@H](O[C@H]3C[C@@](C)(O)[C@@H](OC(=O)CC)[C@H](C)O3)[C@H](N(C)C)[C@H]2O)[C@H]1OC [Midecamycin]
fiber score / MBP score ([1]; 1 µM): 0.757 | fiber score / MBP score ([1]; 5 µM): 1.13 | myelination ([2]; 1 µM): -9.01 (inactive) | myelination ([2]; 5 µM): 1.11 (inactive)

CC(=O)CC(c1ccccc1)c1c(O)c2ccccc2oc1=O (stereo not given) [Warfarin]
fiber score / MBP score ([1]; 1 µM): 0.617 | fiber score / MBP score ([1]; 5 µM): 0.623 | myelination ([2]; 1 µM): -6.64 (inactive) | myelination ([2]; 5 µM): -6.48 (inactive)

O=C(O)COCCN1CCN(C(c2ccccc2)c2ccc(Cl)cc2)CC1 (stereo not given) [Virlix]
fiber score / MBP score ([1]; 1 µM): 0.867 | fiber score / MBP score ([1]; 5 µM): 0.681 | myelination ([2]; 1 µM): -2.52 (inactive) | myelination ([2]; 5 µM): -8.81 (inactive)

C[C@]12CCC(=O)C=C1CC[C@@H]1[C@@H]2[C@@H](O)C[C@@]2(C)[C@H]1CC[C@]2(O)C(=O)COC(=O)CCC(=O)O [Cortisol succinate]
fiber score / MBP score ([1]; 1 µM): 0.943 | fiber score / MBP score ([1]; 5 µM): 1.41 | myelination ([2]; 1 µM): 0.996 (inactive) | myelination ([2]; 5 µM): 17.9 (inactive)

O=c1[nH]c(=O)n([C@H]2C[C@H](O)[C@@H](CO)O2)cc1F [Floxuridine]
fiber score / MBP score ([1]; 1 µM): 1.49 | fiber score / MBP score ([1]; 5 µM): 1.71 | myelination ([2]; 1 µM): 286 | myelination ([2]; 5 µM): 367 (active)

O=C1CN(/N=C/c2ccc([N+](=O)[O-])o2)C(=O)N1 [Nitrofurantoin]
fiber score / MBP score ([1]; 1 µM): 0.819 | fiber score / MBP score ([1]; 5 µM): 1.79 | myelination ([2]; 1 µM): -1.03 (inactive) | myelination ([2]; 5 µM): 44 (inactive)

Cc1occc(=O)c1O [Maltol]
fiber score / MBP score ([1]; 1 µM): 0.739 | fiber score / MBP score ([1]; 5 µM): 0.672 | myelination ([2]; 1 µM): -10.1 (inactive) | myelination ([2]; 5 µM): -13.4 (inactive)

COc1ccc(/C=C/C(=O)Nc2ccccc2C(=O)O)cc1OC [Tranilast]
fiber score / MBP score ([1]; 1 µM): 0.857 | fiber score / MBP score ([1]; 5 µM): 0.89 | myelination ([2]; 1 µM): -12.7 (inactive) | myelination ([2]; 5 µM): -4.27 (inactive)

CC(Oc1c(Cl)cccc1Cl)C1=NCCN1 (stereo not given) [lofexidine]
fiber score / MBP score ([1]; 1 µM): 0.929 | fiber score / MBP score ([1]; 5 µM): 1.1 | myelination ([2]; 1 µM): -15.8 (inactive) | myelination ([2]; 5 µM): 2.57 (inactive)

Cc1c(O)cccc1C(=O)N[C@@H](CSc1ccccc1)[C@H](O)CN1C[C@H]2CCCC[C@H]2C[C@H]1C(=O)NC(C)(C)C [Nelfinavir]
fiber score / MBP score ([1]; 1 µM): 0.779 | fiber score / MBP score ([1]; 5 µM): 0.634 | myelination ([2]; 1 µM): -42.1 (inactive) | myelination ([2]; 5 µM): -44.3 (inactive)

COc1c2occc2cc2ccc(=O)oc12 [Methoxsalen]
fiber score / MBP score ([1]; 1 µM): 0.488 | fiber score / MBP score ([1]; 5 µM): 0.29 | myelination ([2]; 1 µM): -11.8 (inactive) | myelination ([2]; 5 µM): -16.1 (inactive)

COc1ccc2cc(CCC(C)=O)ccc2c1 [Nabumetone]
fiber score / MBP score ([1]; 1 µM): 0.801 | fiber score / MBP score ([1]; 5 µM): 1.17 | myelination ([2]; 1 µM): -8.32 (inactive) | myelination ([2]; 5 µM): 6.9 (inactive)

Cc1cnc(NC(=O)C2=C(O)c3ccccc3S(=O)(=O)N2C)s1 [Meloxicam]
fiber score / MBP score ([1]; 1 µM): 0.958 | fiber score / MBP score ([1]; 5 µM): 1 | myelination ([2]; 1 µM): -0.993 (inactive) | myelination ([2]; 5 µM): 3.06 (inactive)
